Reference: the supplement of paper PMC6763611

tested on: Plasmodium falciparum NF54; assay: growth inhibition relative to untreated control; higher = more inhibition; details: 1 µM; MM + chorismate end-products (CM screening medium); 72 h
Procedure, shortened: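 Ring-stage P. falciparum NF54 parasites at 1% hematocrit and 1% parasitemia were dispensed at 100 μL/well into dark 96-well half-area plates and given a single dose of test compound at 5 μM or 1 μM for 72 h at 37 °C. Incubation took place in minimal RPMI, either alone or supplemented with the chorismate end-products folate (2.2 μM), pABA (7.3 μM), pHBA (7.3 μM), tyrosine (111 μM), phenylalanine (90 μM) and tryptophan. Growth inhibition was determined with SYBR Green relative to untreated wells, using uninfected erythrocytes for background.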

| SMILES | growth inhibition [%] |
| --- | --- |
| Cc1ccc(S(=O)(=O)n2cc(-c3ccnc(N)c3)c3cc(Br)cnc32)cc1 | 95.2 |
| Nc1nc(N)c2c3c(sc2n1)CN(Cc1ccccc1)CC3 | 55.2 |
| CC(=O)N1CCN(c2ccc(Oc3ccc(Cl)cc3O)cc2)CC1 | 48.6 |
| COc1cccc(-n2nnnc2S(C)(=O)=O)c1 | 19.7 |
| Cc1ccc(NC(=O)c2cc(S(=O)(=O)NC(C)(C)C)ccc2C)nc1 | 70.6 |
| Cc1[nH]c2cc(F)cc(F)c2c(=O)c1-c1ccc(Oc2ccc(OC(F)(F)F)cc2)cc1 | 98.6 |
| CS(=O)(=O)N1CCC(Cn2nc(Cc3cccc4ccccc34)c3c(N)ncnc32)CC1 | 41.5 |
| CC(C)(C)c1cnc(NC(=O)c2ccccc2O)s1 | 38.5 |
| COc1cc2ncnc(NC3CCN(Cc4ccccc4)CC3)c2cc1OC | 98.1 |
| CS(=O)(=O)c1cccc(-c2cnc3[nH]cc(-c4ccc(CCC(=O)O)cc4)c3c2)c1 | 79 |
| Cc1c[nH]c(CCNC(=O)c2cc(-c3ccc(Cl)cc3)cs2)n1 | > 100 |
| COc1cc(C2=NCCN2)ccc1-c1cn(-c2cccc(C3=NCCN3)c2)nn1 | 68.5 |
| COc1cccc(-c2cc3c(Nc4cccnc4)nccc3[nH]2)c1 | 91 |
| CN(C)CCNC(=O)N1CCCN(c2ncnc3cc(-c4ccccc4)sc23)CC1 | 72.9 |
| O=C(N[C@H](Cc1ccccc1)C(=O)Nc1ccccc1N1CCOCC1)c1cccs1 | 6.47 |
| CC(C(=O)Nc1ccc2oc(-c3ccncc3)nc2c1)c1ccccc1 (stereo not drawn) | 14.6 |
| FC(F)(F)c1nnc2ccc(Cl)nn12 | 8.81 |
| Cc1nc(-c2ccccn2)nc(N(C)CCc2ccccc2)c1Cl | 31.5 |
| CCCn1nnc(NC(=O)COc2ccc(C3CCCCC3)cc2)n1 | 6.74 |

| SMILES | growth inhibition [%] |
| --- | --- |
| O=C(NCCc1ccn(-c2ccccc2)n1)C1CCCCC1 | 13.1 |
| Nc1cccnc1Nc1ccc(Cl)cc1 | 32 |
| COC(=O)c1c(NC(=O)c2cc3ccccc3oc2=O)sc2c1CCN(Cc1ccccc1)C2 | < 0 |
| CCN(CC)CCCCCCNc1cc(OC)cc2c(C)ccnc12 | 93.3 |
| CCS(=O)(=O)N(Cc1ccco1)Cc1cc2ccc(C)cc2nc1O | 44 |
| CCNC(=O)C(C)Nc1nc(-c2cccnc2)nc2sc(C)c(C)c12 (stereo not drawn) | 5.05 |
| Cc1nn(C(=O)Nc2cccc(C(F)(F)F)c2)c(C)c1Sc1ncccn1 | 0.416 |
| CCc1nc2ccc(Cl)cn2c1C(=O)NCc1ccc(N2CCC(c3ccc(OC(F)(F)F)cc3)CC2)cc1 | < 0 |
| Cc1ccc2oc(-c3cc(NC(=O)Cc4ccccc4)ccc3Cl)nc2c1 | < 0 |
| COc1cc(CN2CCC3(C=Cc4ccccc43)CC2)cc2c1OCO2 | > 100 |
| CC(C)C(Oc1cccc2ccccc12)C(=O)O (stereo not drawn) | 17.4 |
| O=C(C(Cc1c[nH]c2ccccc12)NS(=O)(=O)c1ccc(Cl)cc1)N1CCCCC1 (stereo not drawn) | 58 |
| O=C1COCc2ccc(Br)cc2N1Cc1ccc(C(F)(F)F)cc1 | 56 |
| Nc1ncc(-c2cn[nH]c2)cc1-c1nc2cc(Cl)cnc2[nH]1 | 97 |
| COc1ccccc1C(C)NCC(=O)Nc1cc(C(F)(F)F)ccc1Cl (stereo not drawn) | 86.1 |
| Cc1ccc(-c2cc(C(=O)Nc3cccnc3)c3cc(Br)ccc3n2)cc1 | 92.4 |
| O=C(NCc1ccoc1)N1CCN(Cc2ccc3c(c2)OCO3)CC1 | < 0 |
| CCCCOC(=O)Nc1cc2nc(C3CCCCC3)[nH]c2cc1N1CCCC1 | 11.2 |
| O=C(Nc1ccc(N2CCNCC2)nc1)c1oc(-c2ccccc2)nc1C(F)(F)F | 91.7 |
